Source: PubChem
In the library only some 1.6% were active in any assay of this set; here they are far more common.
KCNQ2 enhance: potentiators of rat KCNQ2 potassium channel; AID 2239, 2010; CHO-K1 KCNQ2, FluxOR thallium flux fluorescence; hits give high values; 0.54% of 310,000 active; B-score at 10 µM;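 active = fluorescence ratio B-score at least 3 SD of library B-scores, with initial fluorescence B-score within 3 of them, cut at about 5.3 in these data; same plate scores as AID 2156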;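 note: B-score of peak minus minimum over baseline fluorescence ratio after K+ and Tl+ stimulus; positive B-score means potentiation of KCNQ2 with more thallium influx and brighter signal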
KCNQ2 inh: rat KCNQ2 potassium channel inhibitors, primary screen, cell-based, CHO-K1, FluxOR thallium flux, B-score | 20 min; hits give low values | 1.1% of 310,000 active | B-score at 10 µM | Potassium voltage-gated channel subfamily KQT member 2 (Rattus norvegicus), O88943;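 active = fluorescence ratio B-score at most minus 3 library SDs, with starting brightness B-score within 2 library SDs, cut at about -5.5 in these data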
Kir21 conf inh: mouse Kir2.1 channel blockers, retest, confirmation, cell-based, FluxOR thallium flux, duplicate. shares compounds with KCNQ2 enhance. Kir2.1-expressing cells, FluxOR thallium flux fluorescence; hits give low values. Tl flux remaining, % of negative control (hits give low values), % at 10 µM. 41% of 2,300 active. AID 2032, 2009;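 active = Primary-screen hit whose thallium flux fell at least 3 control SD below untreated wells in both duplicates, with normal baseline fluorescence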
Target sequence (P35561 whole entry, looked up): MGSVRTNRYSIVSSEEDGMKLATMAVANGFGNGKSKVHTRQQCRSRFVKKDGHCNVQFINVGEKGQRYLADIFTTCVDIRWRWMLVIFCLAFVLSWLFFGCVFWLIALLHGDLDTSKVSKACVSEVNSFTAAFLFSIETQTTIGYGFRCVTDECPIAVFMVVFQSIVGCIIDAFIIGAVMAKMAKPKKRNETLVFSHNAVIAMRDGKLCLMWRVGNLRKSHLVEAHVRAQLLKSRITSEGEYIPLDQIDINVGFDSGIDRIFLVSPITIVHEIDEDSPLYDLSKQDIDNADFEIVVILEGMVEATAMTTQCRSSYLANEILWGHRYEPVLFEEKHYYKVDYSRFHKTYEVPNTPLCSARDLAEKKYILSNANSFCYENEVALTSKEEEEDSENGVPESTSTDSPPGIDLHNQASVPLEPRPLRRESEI
HEK293 ctr: alters thallium flux in parental HEK293 cells, Kir2.1 counter-screen | shares compounds with KCNQ2 enhance | FluxOR thallium flux fluorescence; 0% = unstimulated blank wells | FluxOR signal as % of negative control (100 = no effect), % at 10 µM | 19% of 2,300 active | AID 2105;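 active = dye signal at least 3 control SD above or below untreated wells in both duplicates, raw fluorescence within 3, either direction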;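 note: percent is based on the flux ratio of peak minus minimum fluorescence over baseline F0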
CHO-K1 Tl ctr: nonspecific thallium flux increase in parental CHO-K1, confirmation, counter-screen for KCNQ2 potentiator project, cell-based, FluxOR thallium flux, duplicate; parental CHO-K1 cells, FluxOR thallium flux fluorescence; zero = vehicle mean+3SD, 100% = vehicle-minus-blank window; shares compounds with KCNQ2 enhance; 43% of 1,200 active; activity increase over 3SD of controls, % at 10 µM;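 active = signal rise of at least 3 SD above the untreated control mean, in both duplicate wells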;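 note: counter screen of KCNQ2 potentiator hits so any rise reflects channel-independent effects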
KCNQ1 sel pot: human KCNQ1 channel potentiation off-target, confirmation, selectivity assay for KCNQ2 potentiator project, cell-based, CHO, FluxOR thallium flux; shares compounds with KCNQ2 enhance; CHO KCNQ1 stable, FluxOR thallium flux fluorescence; beyond 3SD, as % of vehicle-control signal; activation over 3SD threshold, % at 10 µM; 28% of 1,200 active; AID 2283, 2010;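 active = fluorescence ratio rise of at least 3 SD of vehicle wells above their mean, in both replicate wells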
KCNQ2 pot confirm: rat KCNQ2 channel potentiators, confirmation, cell-based, CHO, FluxOR thallium flux, duplicate; potentiation, less the hit threshold, % at 10 µM; shares compounds with KCNQ2 enhance; 68% of 1,200 active; AID 2287, 2010; CHO-KCNQ2 cells, FluxOR thallium flux fluorescence;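 active = fluorescence ratio rising 3 SD or more over the vehicle control mean in both replicates, plus primary screen hit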;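 note: peak minus minimum thallium fluorescence divided by baseline after K/Tl stimulus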
Kir21 spec: mouse Kir2.1 channel activation off-target, confirmation, selectivity assay for KCNQ2 potentiator project, cell-based, HEK293, FluxOR thallium flux. AID 2345, 2010. 2% of 1,200 active. HEK293 Kir2.1, FluxOR thallium flux fluorescence. shares compounds with KCNQ2 enhance. activity over 3SD threshold, % at 10 µM;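 active = fluorescence ratio rise of at least 3 SD above the vehicle-control mean, seen in both replicates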
KCNQ2 W236L pot: potentiators of retigabine-insensitive KCNQ2 W236L, mechanism study for KCNQ2 potentiator project, cell-based, rat KCNQ2 W236L, CHO, automated patch clamp; shares compounds with KCNQ2 enhance; automated patch clamp current; current increase over 3SD of negative controls (%), hits give high values, % at 25 µM; 10% of 940 active; AID 2558, 2010;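 active = current increase at least 3 SD of the untreated controls above them in both duplicate recordings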
Numbers stand for hits.

Cc1cc(-c2nnc(SCC(=O)NC3CC3)n2C(C)C)cs1 was read as KCNQ2 inh inactive.
Screening Cn1c(-c2ccc3c(c2)OCO3)cnc1NCc1ccc(Cl)cc1 returned KCNQ2 inh inactive, Kir21 conf inh 21% and HEK293 ctr inactive.
O=C(CSc1cccc[n+]1[O-])N1CCCc2ccccc21 was read as KCNQ2 enhance 14.9, KCNQ2 inh inactive, Kir21 conf inh inactive, HEK293 ctr inactive, CHO-K1 Tl ctr inactive, KCNQ1 sel pot 1.2, KCNQ2 pot confirm inactive and Kir21 spec inactive.
`Cc1ccc(CN2CC(C(=O)N3CCN(S(=O)(=O)c4c(F)cccc4F)CC3)CC2=O)cc1` (centres undefined) gave KCNQ2 inh inactive.
`CC(C)(C)OC(=O)N1CCCN(C(=O)Nc2ccc(C(F)(F)F)cc2)CC1` gave KCNQ2 enhance inactive and KCNQ2 inh inactive.
For Oc1ccc(N=Nc2ccc(Br)cc2)c(O)c1 the results were KCNQ2 enhance inactive and KCNQ2 inh inactive.
For CCS(=O)(=O)N1CCC(NC(=O)C(Cc2cc(OC)ccc2OC)NC(C)=O)CC1 (centres undefined) the results were KCNQ2 enhance inactive, KCNQ2 inh inactive, Kir21 conf inh inactive and HEK293 ctr inactive.
`COC(=O)/C=C1\OC(c2ccccc2)=CC1=O` gave KCNQ2 enhance inactive, KCNQ2 inh -13, Kir21 conf inh 54% and HEK293 ctr 66%.
CCCn1cc(NC(=O)c2cc(-c3ccccc3)on2)cn1 was read as KCNQ2 enhance 5.7, KCNQ2 inh inactive, Kir21 conf inh inactive, HEK293 ctr inactive, CHO-K1 Tl ctr 24, KCNQ1 sel pot inactive and KCNQ2 pot confirm inactive.
Screening CCN(CC(=O)NCc1cccs1)C(=O)c1cccc(S(=O)(=O)NC)c1 returned KCNQ2 inh inactive.
C=C1SC(=Nc2c(C)cccc2Cl)N(C(=O)c2sc3ccccc3c2Cl)C12CCCCC2 was read as KCNQ2 inh inactive.
COCCn1c(SCC(=O)N2CCCCCC2)nnc1-c1ccco1 was read as KCNQ2 inh inactive.
For N=c1c2c(-c3ccccc3)c(-c3ccccc3)n(Cc3ccco3)c2ncn1Cc1ccco1 the results were KCNQ2 enhance inactive, KCNQ2 inh -6.9, Kir21 conf inh 54% and HEK293 ctr inactive.
`O=[N+]([O-])c1ccc(S(=O)(=O)N2CCSC2c2ccco2)cc1` (centres undefined) gave KCNQ2 inh inactive.
For C=CCNC(=O)c1ccc(NC(=O)CC2SC(N3CCCC3)=NC2=O)cc1 (centres undefined) the results were KCNQ2 inh inactive.
Cc1ccc(CN2CCSc3sccc3C2=O)cc1 was read as KCNQ2 inh inactive.
OCCNC(=S)c1ccccc1 was read as KCNQ2 inh inactive.
COC(=O)c1sc(NC(=S)NC(=O)c2ccccc2C)nc1C was read as KCNQ2 enhance 12, KCNQ2 inh inactive, Kir21 conf inh inactive, HEK293 ctr 302%, CHO-K1 Tl ctr inactive, KCNQ1 sel pot 33, KCNQ2 pot confirm 47, Kir21 spec inactive and KCNQ2 W236L pot inactive.
`Cc1ccc(CS(=O)(=O)c2ncc(Cl)c(C(=O)Nc3nnc(C(C)C)s3)n2)cc1` gave KCNQ2 enhance 16, KCNQ2 inh inactive, Kir21 conf inh inactive, HEK293 ctr 182%, CHO-K1 Tl ctr inactive, KCNQ1 sel pot inactive, KCNQ2 pot confirm 102, Kir21 spec inactive and KCNQ2 W236L pot 77%.
Screening CCOc1c(C)cnc2c1c(=O)n(CC(=O)NCC1CCCO1)c(=O)n2C (centres undefined) returned KCNQ2 enhance inactive and KCNQ2 inh inactive.
For CC(=O)c1c(N2CCN(Cc3ccccc3)CC2)[nH]c(-c2ccccc2)nc1=S the results were KCNQ2 enhance 6.2, KCNQ2 inh inactive, Kir21 conf inh inactive, HEK293 ctr 208%, CHO-K1 Tl ctr inactive, KCNQ1 sel pot 54, KCNQ2 pot confirm 2.3, Kir21 spec inactive and KCNQ2 W236L pot inactive.
COc1cc2c(cc1NC(=O)COC(=O)/C=C/c1ccc([N+](=O)[O-])cc1)oc1ccccc12 was read as KCNQ2 inh inactive.
`O=C(Nc1ccc(F)cc1)c1sc(Cl)nc1-c1ccccc1` gave KCNQ2 inh inactive.
For CC(NC(=O)c1ccc(Br)cc1)c1ccc2c(c1)CCCC2 (centres undefined) the results were KCNQ2 enhance 7.6, KCNQ2 inh inactive, Kir21 conf inh inactive, HEK293 ctr inactive, CHO-K1 Tl ctr 43, KCNQ1 sel pot inactive, KCNQ2 pot confirm 40, Kir21 spec inactive and KCNQ2 W236L pot inactive.
`Cc1ccc2[nH]c(CNC(=O)c3ccccc3F)cc2c1` gave KCNQ2 inh inactive.
For COc1cc(OC)cc(C(=O)NCC(C)NC(=O)c2cc(OC)cc(OC)c2)c1 (centres undefined) the results were KCNQ2 inh inactive.
Screening Cc1cc(C(C)(C)C)ccc1OCCN(C)C returned KCNQ2 inh inactive.
